Test systems include DU-145 prostate; K-562 leukemia; MALME-3M melanoma; MDA-MB-231 breast; RXF 393 renal; SF-268 CNS; SF-295 CNS; SF-539 CNS; UACC-257 melanoma; M14 melanoma; HCT-15 colon; HT29 colon; SNB-75 CNS; SNB-19 CNS; U251 CNS; PC-3 prostate; SK-MEL-5 melanoma; UACC-62 melanoma; LOX IMVI melanoma; SK-MEL-28 melanoma.
Common to all, as to experiment: NCI-60 one-dose screen, 48 h (100 = growth as untreated, 0 = no growth, -100 = all killed)
Holding throughout (details): 10 µM unless noted

Structures are written as SMILES. About 83,000 compounds went through this panel and 20% of them were active in at least one assay; those are over-represented in the sample as a whole.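 Single-concentration screen, 48 h exposure, 96-well plates. Endpoint: percent growth. Below 10 = active.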 Unmarked numbers belong to inactive results. Activity calls are given as the source filed them.

With `C[n+]1cccc(CC(=O)NO)c1`, the growth was 109% in the assay on DU-145 prostate; 94.4% with K-562 leukemia; 104% in the assay on MALME-3M melanoma; 100% in the assay on MDA-MB-231 breast; 106% with RXF 393 renal; 104% in the assay on SF-268 CNS. Moreover, the growth is 113% in the assay with SF-295 CNS; 90.9% with SF-539 CNS; 67.7% in the assay with UACC-257 melanoma; 99.2% in the assay on M14 melanoma; 112% in the assay with HCT-15 colon; 99.7% in the assay with HT29 colon. The growth with SNB-75 CNS is 92.6%; in the assay with SNB-19 CNS it was 102%; in the assay with U251 CNS it was 87.6%; in the assay on PC-3 prostate, 95.5%; in the assay with SK-MEL-5 melanoma, 96.4%; in the assay with UACC-62 melanoma, 92.9%. Also, the growth was 98% in the assay with LOX IMVI melanoma and 113% in the assay with SK-MEL-28 melanoma.

Consider `COc1cccc2c1C(=O)c1c(O)c3c(c(O)c1C2=O)CC(O)(/C(C)=N/NC(=O)CCCCC(=O)N/N=C(\C)C1(O)Cc2c(O)c4c(c(O)c2C(OC2CC(N)C(O)C(C)O2)C1)C(=O)c1c(OC)cccc1C4=O)CC3OC1CC(N)C(O)C(C)O1` (stereo not given), for which the growth in the assay on DU-145 prostate is -47.4% [5 µM] (active); in the assay on K-562 leukemia, -51.8% [5 µM] (active); in the assay on MALME-3M melanoma, -66.9% [5 µM] (active); in the assay with MDA-MB-231 breast, -2.21% [5 µM] (active); in the assay on RXF 393 renal, -55.4% [5 µM] (active); in the assay on SF-268 CNS, -31.3% [5 µM] (active). Besides, the growth in the assay with SF-295 CNS is -35.3% [5 µM] (active); with SF-539 CNS, -41.8% [5 µM] (active); in the assay on UACC-257 melanoma it was -34.3% [5 µM] (active); in the assay with M14 melanoma, -57.1% [5 µM] (active); in the assay with HCT-15 colon, 13.8% [5 µM]; in the assay with HT29 colon, -68.9% [5 µM] (active). Also, the growth in the assay with SNB-75 CNS is -67.7% [5 µM] (active); with SNB-19 CNS it was -8.14% [5 µM] (active); in the assay with U251 CNS it was 2.32% [5 µM] (active); in the assay on PC-3 prostate, -40.4% [5 µM] (active); in the assay on SK-MEL-5 melanoma, -89% [5 µM] (active); in the assay with UACC-62 melanoma, -93% [5 µM] (active). Moreover, the growth with LOX IMVI melanoma was 1.34% [5 µM] (active); in the assay with SK-MEL-28 melanoma it was -76.5% [5 µM] (active).

Take `C=C(C)[C@@H]1CC[C@]2(C(=O)NC3CCCCC3)CC[C@]3(C)[C@H](CC[C@@H]4[C@@]5(C)CCC(=O)C(C)(C)[C@@H]5CC[C@]43C)[C@@H]12`: the growth was 104% in the assay with DU-145 prostate; 84.2% with K-562 leukemia; 84.2% with MALME-3M melanoma; 87.4% in the assay on MDA-MB-231 breast; 98.3% with RXF 393 renal; 94.3% with SF-268 CNS. Also, the growth with SF-295 CNS was 97.8%; in the assay on SF-539 CNS it was 96.1%; with UACC-257 melanoma, 94.2%; in the assay on M14 melanoma it was 97.7%; with HCT-15 colon it was 97.1%; in the assay with HT29 colon, 85.7%. The growth was 85.6% with SNB-75 CNS; 84.2% with SNB-19 CNS; 84.9% in the assay on U251 CNS; 60.1% in the assay on PC-3 prostate; 95.9% in the assay on SK-MEL-5 melanoma; 76.9% with UACC-62 melanoma. For the same compound, the growth is 92.2% in the assay on LOX IMVI melanoma and 97.1% with SK-MEL-28 melanoma.

On to `CCN(CC)CCN1CC(O)=C(c2nc(-c3ccc(Cl)cc3)cs2)C1=N`, for which the growth in the assay with DU-145 prostate is 66.4%; in the assay with K-562 leukemia, 1.62% (active); with MALME-3M melanoma it was -44.3% (active); in the assay on MDA-MB-231 breast, 12.6%; in the assay on RXF 393 renal, 25%; in the assay with SF-268 CNS it was 4.19% (active). In addition, the growth was 24% in the assay on SF-295 CNS; -69.8% (active) with SF-539 CNS; -38.4% (active) with UACC-257 melanoma; -57.1% (active) in the assay on M14 melanoma; -13.4% (active) in the assay on HCT-15 colon; -18.1% (active) in the assay with HT29 colon. Also, the growth with SNB-75 CNS is 46.7%; in the assay with SNB-19 CNS, 66.3%; in the assay on U251 CNS it was -48.2% (active); in the assay on PC-3 prostate, 76%; with SK-MEL-5 melanoma, -1.71% (active); in the assay with UACC-62 melanoma it was -81.4% (active). For the same compound, the growth in the assay on LOX IMVI melanoma was -61.4% (active); in the assay with SK-MEL-28 melanoma, -66.7% (active).

On to `N#C/C(=C\c1ccc2c(c1)OCO2)n1nnc2cc(F)c(F)cc21`, for which the growth in the assay on DU-145 prostate is 36.7%; in the assay with K-562 leukemia, 18%; in the assay with MALME-3M melanoma, 70.8%; in the assay with MDA-MB-231 breast, 80.1%; in the assay with RXF 393 renal, 32.3%; in the assay on SF-268 CNS, 74.3%. Moreover, the growth is 102% in the assay on SF-295 CNS; 84.5% with SF-539 CNS; 75% in the assay with UACC-257 melanoma; 57% in the assay with M14 melanoma; 40.5% in the assay on HCT-15 colon; 30.3% in the assay with HT29 colon. Also, the growth in the assay with SNB-75 CNS was 20.6%; with SNB-19 CNS it was 82.3%; in the assay with U251 CNS, 83.8%; with PC-3 prostate, 51.4%; in the assay with SK-MEL-5 melanoma, 75.5%; in the assay with UACC-62 melanoma it was 47.6%. Besides, the growth was 57.3% in the assay with LOX IMVI melanoma and 92.5% in the assay with SK-MEL-28 melanoma.

Take `S=C(Cc1ccc2c(c1)CCCC2)N1CCOCC1`: the growth is 104% in the assay on DU-145 prostate; 107% with K-562 leukemia; 85.6% in the assay on MALME-3M melanoma; 103% in the assay on MDA-MB-231 breast; 115% in the assay on RXF 393 renal; 101% with SF-268 CNS. In addition, the growth is 104% in the assay with SF-295 CNS; 99.6% in the assay with SF-539 CNS; 91.5% with UACC-257 melanoma; 99.5% in the assay with M14 melanoma; 101% in the assay with HCT-15 colon; 87.9% with HT29 colon. The growth with SNB-75 CNS is 95.1%; in the assay with SNB-19 CNS, 102%; in the assay with U251 CNS, 95.6%; in the assay on PC-3 prostate, 97.8%; in the assay on SK-MEL-5 melanoma, 102%; in the assay with UACC-62 melanoma, 95.9%. Further, the growth was 93.2% in the assay with LOX IMVI melanoma and 102% with SK-MEL-28 melanoma.

On to `CC(C)CC(NC(=O)CN(Cc1ccccc1)S(C)(=O)=O)C(=O)O` (stereo not given), for which the growth is 104% in the assay on DU-145 prostate; 78% in the assay with K-562 leukemia; 98.8% in the assay on MALME-3M melanoma; 111% in the assay with MDA-MB-231 breast; 80.3% with RXF 393 renal; 109% with SF-268 CNS. Further, the growth in the assay on SF-295 CNS is 96.4%; in the assay on SF-539 CNS, 90.9%; with UACC-257 melanoma, 103%; in the assay on M14 melanoma, 97%; in the assay on HCT-15 colon, 101%; in the assay with HT29 colon it was 97.4%. Besides, the growth in the assay on SNB-75 CNS is 80%; with SNB-19 CNS, 91.6%; in the assay with U251 CNS it was 103%; with PC-3 prostate, 90.1%; in the assay on SK-MEL-5 melanoma it was 95%; in the assay with UACC-62 melanoma, 89.2%. For the same compound, the growth in the assay with LOX IMVI melanoma and in the assay with SK-MEL-28 melanoma was 100% throughout.

The values above are taken from PubChem BioAssay (NCI).
